Shown are actives, neighbours in structure and some others; about 3.5% of the full set was active somewhere.
MITF primary: inhibitors of human MITF. O75030. inhibition, % at 2.6 µM. AlphaScreen MITF homodimerization, bead proximity signal. 650,000 tested, 0.91% active; in the data active = inhibition above about 50%;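 also: 0% = vehicle wells with protein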
GPR151 ag: activates the human receptor GPR151. Q8TDV0. PathHunter beta-arrestin GPR151 cells, luminescence. activation, % at 11.2 µM. 650,000 tested, 1% active. AID 1508602; in the data active = activation above about 4.9%;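 also: 0% = median of compound wells and 100% = cells with positive control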
Target sequence (Q8TDV0 whole entry, looked up): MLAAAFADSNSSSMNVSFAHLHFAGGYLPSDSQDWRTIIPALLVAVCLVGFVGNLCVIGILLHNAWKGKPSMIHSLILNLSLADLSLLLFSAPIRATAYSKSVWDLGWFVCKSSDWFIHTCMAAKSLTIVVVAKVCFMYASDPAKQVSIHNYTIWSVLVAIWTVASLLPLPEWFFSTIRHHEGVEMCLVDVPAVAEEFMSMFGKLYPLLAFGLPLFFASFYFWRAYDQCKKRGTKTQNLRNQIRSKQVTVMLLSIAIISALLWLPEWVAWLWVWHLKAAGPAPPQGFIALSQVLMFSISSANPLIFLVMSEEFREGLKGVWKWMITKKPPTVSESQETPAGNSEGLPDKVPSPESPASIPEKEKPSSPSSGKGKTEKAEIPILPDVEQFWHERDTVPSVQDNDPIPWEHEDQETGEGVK
TEAD-YAP block: TEAD-YAP interaction inhibition; HEK-TIYL cells, TEAD-Gal4/YAP UAS-luciferase luminescence; inhibition, % at 9.12 µM; 640,000 tested, 1.4% active; AID 1259422; in the data active = inhibition above about 32%;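 also: 0% = median of test compound wells and 100% = reference inhibitor wells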
FBW7 activator: human FBW7 E3 ligase activation, primary screen. Q969H0. AlphaScreen FBW7–phospho-cyclin E peptide binding, activator screen. normalized activity (activation), % at 26.1 µM. 650,000 tested, 0.13% active; in the data active = normalized activity above about 1.9%;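 also: purified mutant Fbw7 with reduced substrate affinity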
MITF confirm: confirmation of human MITF inhibitors. 4,700 tested, 16% active. AlphaScreen MITF homodimerization, biotin/His-MITF beads. shares compounds with MITF primary. inhibition, % at 2.6 µM;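 active = inhibition above a cutoff derived from the DMSO control wells, cut at about 28% in these data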;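 also: 0% = MITF dimer wells with DMSO only; inhibitors lower the bead chemiluminescence by keeping MITF from dimerizing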
AS interf DR: optically interferes with AlphaScreen signal in dose response; AID 1259373; 480 tested, 6% active; AlphaScreen optical interference counterscreen, cell-free; shares compounds with MITF primary; IC50, µM; call rule not given here
AlphaScreen intf2: optically interferes with AlphaScreen signal; shares compounds with MITF primary; LysRS AlphaScreen counterscreen, signal interference, triplicate; inhibition, % at 2.6 µM; 4,700 tested, 7.6% active;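 active = inhibition above a cutoff derived from the DMSO control wells, cut at about 30% in these data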
Active calls of the source: *; . = no result given.

SMILES	MITF primary	GPR151 ag	TEAD-YAP block	FBW7 activator	MITF confirm	AlphaScreen intf2	others
CCS(=O)(=O)N1CCN(Cc2ccc(OC)c(OC)c2)CC1	50	0	1	0	.	.
CCOC1(OCC)N=C(N)C2(C#N)C(c3cccc(C)c3)C12C#N (stereo not given)	56*	0	17	0	-2	6
COC(=O)CC1=NN(c2nc3ccccc3[nH]2)C(=O)C1	79*	3	3	-1	70*	97*
COc1ccc(C(=O)N2CCN(Cc3ccccc3F)CC2)cc1	62*	-1	-1	0	-10	-4
COc1ccccc1C(=O)N1CCN(c2ccccc2OC)CC1	-8	2	8	0	.	.
COc1ccccc1OCCN1CCCCC1	27	-1	10	0	.	.
CCN(CCN(C)C)Cc1cccc(Cl)c1Cl	75*	-1	4	0	-4	0
O=C(O)c1cc(S(=O)(=O)Nc2ccc3cn[nH]c3c2)ccc1O	76*	-1	19	0	52*	21	AS interf DR=>7
O=C1N[C@@H](Cc2ccccc2)C(=O)N2CCN(C(=O)NCc3ccccc3)C[C@H]12	77*	0	8	0	74*	-7	AS interf DR=>6.5
CCCCn1c(=O)[nH]c(=O)c2c1nc(-c1ccc([N+](=O)[O-])o1)n2C	79*	0	15	0	66*	5	AS interf DR=>7
Cc1cc2nc(C3CCN(Cc4nnnn4Cc4cccs4)CC3)[nH]c2cc1C	55*	1	-3	0	4	14
CCn1c2ccccc2c2cc(CN3CCN(Cc4ccccc4C(F)(F)F)CC3)ccc21	70*	-2	5	0	14	17
O=C(O)c1ccccc1-c1ccccc1C(=O)Nc1ccccc1	22	2	5	0	.	.
CCN(CC)c1ccc(C2Nc3ccccc3NC3=C2C(=O)CC(C)(C)C3)cc1 (stereo not given)	1	0	54*	0	.	.
CCOC(=O)c1c(NC(=O)CSc2nnc(C)s2)sc2c1CCC2	54*	-1	4	0	-7	20
Cc1ccc(CN(Cc2ccccn2)C(=S)Nc2ccc(C)c(Cl)c2)cc1	-1	2	-24	0	.	.
c1ccc(-c2ccc3cnc(Nc4ccc(-n5cnc(N6CCOCC6)n5)cc4)nc3c2)cc1	16	0	-3	0	.	.
O=[N+]([O-])c1ccccc1OCCOc1cccc2cccnc12	0	0	-34	0	.	.
CCCCOc1ccc(C(=O)Nc2cccc(C)c2)cc1	10	-6	-18	0	.	.
C=CCc1cc(OC)ccc1OCCCCn1ccnc1	78*	-1	4	0	9	11
CCCN(CCC)CCCn1cnc2c([nH]c3ccc(F)cc32)c1=O	9	5	6	0	.	.
O=C(c1cccc(F)c1)N1CCN(CC2CC3C=CC2C3)CC1 (stereo not given)	58*	0	-6	0	-23	4
O=C(c1ccccc1)c1cccn1CC(=O)N1CCCCCC1	63*	1	3	0	10	10
Brc1ccc(-n2cc(-c3ccccc3)c3c(N4CCN(c5ccccc5)CC4)ncnc32)cc1	7	0	3	0	.	.
CCOc1ccccc1CN1CCC(N2CCCCCC2)CC1	78*	0	3	0	-11	-4
SMILES	MITF primary	GPR151 ag	TEAD-YAP block	FBW7 activator	MITF confirm	AlphaScreen intf2	others
CCCNc1nc(Nc2ccccc2)c2cnn(C)c2n1	112*	-1	2	0	17	12
COC(=O)c1cccc(N2C(=O)/C(=C/c3ccc([N+](=O)[O-])cc3)C=C2c2ccccc2)c1	23	-1	3	0	.	.
COc1ccc(CN2CCN(Cc3ccc(Cl)cc3)CC2)c2ccccc12	83*	0	2	0	13	20
NS(=O)(=O)c1ccc(NC(=O)CSc2ncnc3c2cnn3-c2ccccc2)cc1	7	-1	4	0	.	.
COc1ccc(CN2CCN(Cc3cccc4ccccc34)CC2)cc1Br	72*	-1	-8	0	0	-2
Cc1ccc(Cn2c(CN3CCC(C)CC3)nc3c2c(=O)n(C)c(=O)n3C)cc1	-1	2	-7	0	.	.
CC(C)(C)C(=O)CN1C(=O)COc2ccccc21	67*	3	-21	0	12	8
CN(C)CCOCCOc1cccc2ccccc12	63*	0	14	0	-1	-1
O=C(NCCN1CCN(Cc2ccc(Br)cc2)CC1)C(=O)Nc1ccc(Cl)cc1	0	0	4	0	.	.
CC(=O)NNC(=O)CSc1nc(C(C)C)nc2sc3c(c12)CCCC3	5	-1	-3	0	.	.
CCOC(=O)C1CCCN(Cc2ccc(Br)cc2)C1 (stereo not given)	57*	-1	-12	0	1	14
COc1ccccc1-c1cnn2c(N3CCCCC3CCO)ccnc12 (stereo not given)	-22	-1	-7	0	.	.
COc1ccc(CN2CCN(C(=O)CC(C)C)CC2)cc1Br	54*	-2	-4	0	4	15
O=[N+]([O-])c1ccc(OCC(O)Cn2c(C(F)(F)F)nc3ccccc32)cc1 (stereo not given)	-1	3	1	0	.	.
C(=N\Nc1nc(-c2ccccn2)cs1)/c1cccnc1	52*	-2	-4	0	30*	54*
FC(F)(F)c1ccccc1CN1CCN(Cc2ccccn2)CC1	78*	3	2	0	-9	4
COc1ccccc1C(=O)n1nc(-c2cccnc2)nc1NCc1cccs1	16	0	-1	0	.	.
CS(=O)(=O)N1CCN(c2cnn(-c3ccccc3)c(=O)c2Br)CC1	0	0	-27	0	.	.
COc1cc(OC)nc(CN2CCN(C=O)CC2)n1	7	-2	8	0	.	.
CC(C)[C@@H]1NC(=O)[C@H]2CN(C(=O)NC3CCCCC3)CCN2C1=O	71*	1	-3	0	68*	-12	AS interf DR=>6.5
Cc1ccc2[nH]c(=O)c(=O)[nH]c2c1	82*	2	11	0	53*	-2	AS interf DR=>12
Cc1ccc(NC(=O)N2CCCC2C(=O)NC(C)C)cc1 (stereo not given)	20	-1	-2	0	.	.
CCN(CC)CCN(C)Cc1ccc([N+](=O)[O-])cc1	73*	1	-8	0	8	21
Cc1ccc(C)c(OCCCCNCCO)c1C	56*	0	1	0	-13	-3
CCCNC(=O)c1cccc(Nc2ccncc2)c1	14	0	0	0	.	.
Fc1ccccc1-c1cnc2ccc(NCc3cccs3)nn12	53*	0	8	0	19	11
O=C1N[C@H](Cc2ccc(O)cc2)C(=O)N2CCN(C(=O)NCc3ccccc3)C[C@H]12	75*	-1	-10	0	72*	-11	AS interf DR=>6.5
Cc1cc(C(=O)CCl)c(C)n1Cc1ccco1	33	-2	5	0	.	.
